Results published in PubChem BioAssay (NCATS).
Inconclusive results are not listed. Entries that show only a call come without a potency. Values without a mark were called inactive. Active and inactive are the calls of the source. Calls follow the shape of the dose curve; as a rule, active = well fitted curve in the direction sought with a large enough effect; inconclusive = small, poorly fitted or top-dose-only effect, or another doubt; inactive = no such curve, though single readings can be large; an effect the other way counts as inactive or inconclusive.

What was measured:
[1] = target: Calcium and integrin-binding protein 1 (Homo sapiens) (UniProt Q99828); experiment: Primary qHTS for Identification of Calcium Integrin Binding Protein 1 (CIB1) Competitor (AID 1508620);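 also: GST tagged CIB1 binding a fluorescein labelled alphaIIb integrin peptide tracer; top concentration of the series differs between compounds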
Sequence of Calcium and integrin-binding protein 1 (Homo sapiens) (Q99828 whole entry, looked up): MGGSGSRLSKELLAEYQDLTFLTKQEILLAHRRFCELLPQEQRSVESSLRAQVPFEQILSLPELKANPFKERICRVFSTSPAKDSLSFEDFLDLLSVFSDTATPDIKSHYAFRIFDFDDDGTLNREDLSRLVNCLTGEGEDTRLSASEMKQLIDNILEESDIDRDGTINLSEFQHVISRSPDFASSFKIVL
In short: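 CIB1-GST (1 uM final) and compound incubated 15 min at room temperature before adding FITC-alphaIIb peptide tracer (100 nM final). Competition for binding read by fluorescence polarization (ex 480, em 540) after another 15 min at room temperature.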

[2] = Primary qHTS for inhibitors of nuclear receptor binding SET domain protein 2 (NSD2) in an isogenic RCH-ACV NSD2 p.E1099K mutant (9B) (AID 1645876); also: nearly all actives have a fitted effect of over 70% in size
[3] = Primary qHTS for inhibitors of nuclear receptor binding SET domain protein 2 (NSD2) in an RCH-ACV wild type WT cells (2C) (AID 1645877); also: nearly all actives have a fitted effect of over 70% in size; also: potency is read from the fitted curve at half-maximal effect

CC1(C)CC[C@]2(C(=O)O)[C@H](O)C[C@]3(C)C(=CCC4[C@@]5(C)CC[C@H](O[C@@H]6OC[C@@H](O)[C@H](O)[C@H]6O)[C@@](C)(C(=O)O)C5CC[C@]43C)[C@@H]2C1 (stereo not given in full)
Potency [1]: inactive | Potency [2]: inactive | Potency [3]: inactive

CC1(C)C[C@@H]2[C@H](C1)[C@@]1(C)C[C@]13C(O)OC[C@]3(O)[C@H]2O (stereo not given in full)
Potency [1]: inactive | Potency [2]: inactive | Potency [3]: inactive

COc1c2c(c(C)c3c1C(=O)OC3)OC1(C)CC(O)C34OC(OC)(CCC3(C)C1C2)OC4(C)CO (stereo not given)
Potency [1]: inactive | Potency [2]: inactive | Potency [3]: inactive

CC(C)=CCC[C@](C)(O[C@@H]1O[C@H](CO[C@@H]2O[C@@H](CO)[C@H](O)[C@H]2O)[C@@H](O)[C@H](O)[C@H]1O)[C@H]1CC[C@]2(C)[C@@H]1[C@H](O)C[C@@H]1[C@@]3(C)CC[C@H](O[C@@H]4O[C@H](CO)[C@@H](O)[C@H](O)[C@H]4O[C@@H]4O[C@H](CO)[C@@H](O)[C@H](O)[C@H]4O)C(C)(C)[C@@H]3CC[C@]12C
Potency [1]: inactive | Potency [2]: inactive | Potency [3]: inactive

O=C(O)Cc1cn([C@@H]2O[C@H](CO)[C@@H](O)[C@H](O)[C@H]2O[C@@H]2O[C@H](CO)[C@@H](O)[C@H](O)[C@H]2O)c2ccccc12
Potency [1]: inactive | Potency [2]: inactive | Potency [3]: inactive

CC1=C2C[C@@]3(C)C(CCC[C@@H]3C)C(O)C2(O)OC1=O (stereo not given in full)
Potency [1]: inactive | Potency [2]: inactive | Potency [3]: 23 µM (active)

O=C(O)CCc1cc2ccoc2cc1O[C@@H]1O[C@H](CO)[C@@H](O)[C@H](O)[C@H]1O
Potency [1]: inactive | Potency [2]: inactive | Potency [3]: inactive

CC(C)=CC1C[C@](C)(O)[C@@H]2[C@H]3CCC4[C@@]5(C)CC[C@H](O[C@@H]6OC[C@H](O)[C@H](O[C@@H]7O[C@H](CO[C@@H]8O[C@H](CO)[C@@H](O)[C@H](O)[C@H]8O)[C@@H](O)[C@H](O)[C@H]7O)[C@H]6O[C@@H]6O[C@@H](C)[C@H](O)[C@@H](O)[C@H]6O)C(C)(C)[C@@H]5CC[C@@]4(C)[C@@]34CO[C@@]2(C4)O1 (stereo not given in full)
Potency [1]: inactive | activity change, negative = viability loss [2]: -4.74% [at 9.23 µM] | activity change, negative = cell killing [3]: 3.17% [at 9.23 µM]

CCN=C1N[C@@H]2[C@@H](O)[C@H](O)[C@@H](CO)O[C@@H]2S1
Potency [1]: inactive | Potency [2]: inactive | Potency [3]: inactive

C[C@@H]1CC2OC(=O)C3=C2C(CCC3O)[C@@]12C[C@@H](c1ccoc1)OC2=O (stereo not given in full)
Potency [1]: inactive | Potency [2]: inactive | Potency [3]: inactive

OC[C@H]1O[C@@H](OCc2ccccc2)[C@H](O[C@@H]2OC[C@@H](O)[C@H](O)[C@H]2O)[C@@H](O)[C@@H]1O
Potency [1]: inactive | Potency [2]: inactive | Potency [3]: inactive

NC(=O)[C@H](Cc1ccccc1)NC(=O)[C@H](CCCN=C(N)N)NC(=O)C12CC3CC(CC(C3)C1)C2
Potency [1]: inactive | activity change, negative = viability loss [2]: -0.15% [at 9.23 µM] | activity change, negative = cell killing [3]: 0.0232% [at 9.23 µM]

C/C=C(\C)C(=O)OCC1OC(OC2OC(CO)C(O)C(O)C2O)C(O)C(O)C1O (stereo not given)
Potency [1]: inactive | Potency [2]: inactive | Potency [3]: inactive

C=C(C)C1CCC2(C(=O)OC3OC(COC4OC(CO)C(O)C(O)C4O)C(OC4OC(C)C(O)C(O)C4O)C(O)C3O)CCC3(C(=O)O)C(CCC4C5(C)CCC(=O)C(C)(C)C5CCC43C)C12 (stereo not given)
Potency [1]: inactive | outcome [2]: inactive [at 9.23 µM] | outcome [3]: inactive [at 9.23 µM]

O=C(/C=C/c1ccc(O)cc1)OCC1OC(O)C(OC2OC(CO)C(O)C(O)C2O)C(O)C1O (stereo not given)
Potency [1]: inactive | Potency [2]: inactive | Potency [3]: inactive

CCC(C)/C=C(C)/C=C/C1=CC2=C(Cl)C(=O)C(C)(OC(C)=O)C(=O)C2=CN1C(CCCN=C(N)N)C(=O)O (stereo not given)
Potency [1]: inactive | Potency [2]: inactive | Potency [3]: inactive

C=C1CCC2C(C)(C)CC(O)CC2(C)C1CCC(C)CC(=O)O (stereo not given)
Potency [1]: inactive | Potency [2]: inactive | Potency [3]: inactive

COc1cc(O)c2c(c1)C1(OC2=O)C(C)=CC(=O)C1O (stereo not given)
Potency [1]: inactive | Potency [2]: inactive | Potency [3]: inactive

COC(=O)C1(C)CCCC2(C)c3ccc(C(C)C)cc3C(O)C(O)C12 (stereo not given)
Potency [1]: inactive | Potency [2]: inactive | Potency [3]: inactive

CC(=C\C(C)O)/C=C(\C)C(=O)CC1CC(CC(N)=O)CC(=O)O1 (stereo not given)
Potency [1]: inactive | Potency [2]: inactive | Potency [3]: inactive

C/C=C(\C)C(=O)OC[C@H]1O[C@H](O[C@H]2O[C@H](CO)[C@@H](O)[C@H](O)[C@H]2O[C@@H]2O[C@H](CO)[C@@H](O)[C@H](O)[C@H]2O)[C@H](O[C@@H]2O[C@H](CO)[C@@H](O)[C@H](O)[C@H]2O)[C@@H](O)[C@@H]1O
Potency [1]: inactive | Potency [2]: inactive | Potency [3]: inactive

C/C(=C\CCC(C)CCO)C(=O)OC[C@H]1O[C@@H](O[C@@H]2OC=C(C(=O)O)[C@H]3CC[C@](C)(O)[C@@H]23)C(O)[C@@H](O)C1O (stereo not given in full)
Potency [1]: inactive | Potency [2]: inactive | Potency [3]: inactive

CC(=O)C1CCC(=O)N1Cc1ccccc1 (stereo not given)
Potency [1]: inactive | Potency [2]: inactive | Potency [3]: inactive

OC[C@H]1O[C@@H](OC[C@H]2O[C@@H](OCc3ccccc3)[C@H](O)[C@@H](O)[C@@H]2O)[C@H](O)[C@@H](O)[C@@H]1O
Potency [1]: inactive | Potency [2]: inactive | Potency [3]: inactive

C=C1CC2C3(C)C=CC(=O)OC(C)(C)C3CC(OC(C)=O)C2(C)C2C(=O)OC(C)C(=O)C12C (stereo not given)
Potency [1]: inactive | Potency [2]: inactive | Potency [3]: inactive

COc1ccc(C2(O)c3c(ccc4c3OC(C)(CCC=C(C)C)C=C4)NC(=O)C2OC)cc1 (stereo not given)
Potency [1]: inactive | Potency [2]: inactive | Potency [3]: inactive

CC1(C(=O)O)CCCC2(C)C3CC4C5CC3(CCC12)CC45C (stereo not given)
Potency [1]: inactive | Potency [2]: inactive | Potency [3]: inactive

CC(=O)/C=C/C1(O)C(C)CC(O[C@@H]2O[C@H](CO)[C@@H](O)[C@H](O)[C@H]2O)CC1(C)C (stereo not given in full)
Potency [1]: inactive | Potency [2]: inactive | Potency [3]: inactive

O=C1C[C@@]2(C(=O)N1)C(=O)N(Cc1ccc(Br)cc1F)C(=O)c1cccn12
Potency [1]: inactive | Potency [2]: inactive | Potency [3]: inactive

CC(C)(O)C(O)C(=O)OCc1ccc(O[C@@H]2O[C@H](CO)[C@@H](O)[C@H](O)[C@H]2O)cc1 (stereo not given in full)
Potency [1]: inactive | Potency [2]: inactive | Potency [3]: inactive

C[C@]12CCC[C@](C)(C(=O)O)C1CCC13CC(CO)C(CCC12)C3 (stereo not given in full)
Potency [1]: inactive | Potency [2]: inactive | Potency [3]: inactive

O=C(/C=C/c1ccc(O)c(O)c1)O[C@H]1[C@H](OC2CCCCC2O)O[C@H](CO)[C@@H](O)[C@@H]1O (stereo not given in full)
Potency [1]: inactive | Potency [2]: inactive | Potency [3]: inactive

CC(C)=CCC/C(C)=C/CO[C@@H]1O[C@H](CO[C@@H]2OC[C@](O)(CO)[C@H]2O)[C@@H](O)[C@H](O)[C@H]1O
Potency [1]: inactive | Potency [2]: inactive | Potency [3]: inactive

CC(C)(O)c1ccc2c(c1)C(=O)C[C@H]1[C@](C)(C(=O)O)CCC[C@]21C
Potency [1]: inactive | Potency [2]: inactive | Potency [3]: inactive

CC1(C)C(=O)CCC2(C)C1C(O)C=C1COC(=O)C12O (stereo not given)
Potency [1]: inactive | Potency [2]: inactive | Potency [3]: inactive

C=CC(C)(C)C12Nc3c(ccc4c3OC(C)(C)C=C4)C1(O)CC1C(=O)N3CCCC3C(=O)N12 (stereo not given)
Potency [1]: inactive | Potency [2]: inactive | Potency [3]: inactive

O=C(O)C1(c2ccc(-c3ccc(Cl)c(Cl)c3)c(F)c2)CC1
Potency [1]: inactive | Potency [2]: inactive | Potency [3]: inactive

CC1=C2C(=O)C=C(CO)C2C2OC(=O)C(CS(=O)(=O)O)C2C(OC(=O)Cc2ccc(O)cc2)C1 (stereo not given)
Potency [1]: inactive | Potency [2]: inactive | Potency [3]: inactive

CC1=CCC(O)C2(C)CCC3C(C)C(=O)OC3C12 (stereo not given)
Potency [1]: inactive | Potency [2]: inactive | Potency [3]: inactive

COc1cc(/C=C/CO[C@@H]2O[C@H](CO)[C@@H](O)[C@H](O)[C@H]2O)cc(OC)c1O[C@@H]1O[C@H](CO)[C@@H](O)[C@H](O)[C@H]1O
Potency [1]: inactive | Potency [2]: inactive | Potency [3]: inactive

C/C=C(\C)C(=O)OC[C@H]1O[C@@H](O[C@H]2[C@@H](O[C@H]3O[C@H](COC(=O)/C(C)=C/C)[C@@H](O)[C@H](O)[C@H]3O[C@@H]3O[C@H](COC(=O)/C(C)=C/C)[C@@H](O)[C@H](OC(=O)/C(C)=C/C)[C@H]3O)O[C@H](COC(=O)/C(C)=C/C)[C@@H](O)[C@@H]2O)[C@H](O)[C@@H](O)[C@@H]1O
Potency [1]: inactive | activity change, negative = viability loss [2]: -1.81% [at 9.23 µM] | activity change, negative = cell killing [3]: -6.87% [at 9.23 µM]

C/C=C(\C)C(=O)OC[C@H]1O[C@@H](O[C@H]2[C@@H](O[C@H]3O[C@H](CO)[C@@H](O)[C@H](O)[C@H]3O[C@@H]3O[C@H](CO)[C@@H](O)[C@H](O)[C@H]3O)O[C@H](COC(=O)/C(C)=C/C)[C@@H](O)[C@@H]2O)[C@H](O)[C@@H](O)[C@@H]1O
Potency [1]: inactive | activity change, negative = viability loss [2]: -10.2% [at 9.23 µM] | activity change, negative = cell killing [3]: -10.7% [at 9.23 µM]

C[C@@H]1O[C@@H](O[C@H]2[C@@H]3C=CO[C@@H](O[C@@H]4O[C@H](CO)[C@@H](O)[C@H](O)[C@H]4O)[C@@H]3[C@@]3(CO)O[C@@H]23)[C@H](O)[C@H](OC(=O)/C=C/c2ccc(O)c(O)c2)[C@H]1O
Potency [1]: inactive | Potency [2]: inactive | Potency [3]: inactive

C=Cc1ccc(O[C@@H]2O[C@H](CO[C@@H]3O[C@@H](C)[C@H](O)[C@@H](O)[C@H]3O)[C@@H](O)[C@H](O)[C@H]2O)cc1
Potency [1]: inactive | Potency [2]: inactive | Potency [3]: inactive

CC(C)C1C(OC(=O)/C=C/c2ccccc2)CC2(C)OC2CCC2(C)OC2C1O (stereo not given)
Potency [1]: inactive | Potency [2]: inactive | Potency [3]: inactive
